# AmpC inh detg: blocks E. coli AmpC beta-lactamase in detergent assay; 370,000 compounds, 0.041% hits; AID 485294; Potency, µM (titrated, usually from 114 µM), without a hit: at the top dose activity change, negative = inhibition, actives largely listed as inhibitors; P00811; AmpC hydrolysis of nitrocefin, absorbance 480 nm, 0.01% Triton;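 further: 0% = no-compound wells and -100% = no-enzyme wells; nearly all actives have a fitted effect of over 25% in size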
# Target sequence (P00811 whole entry, looked up): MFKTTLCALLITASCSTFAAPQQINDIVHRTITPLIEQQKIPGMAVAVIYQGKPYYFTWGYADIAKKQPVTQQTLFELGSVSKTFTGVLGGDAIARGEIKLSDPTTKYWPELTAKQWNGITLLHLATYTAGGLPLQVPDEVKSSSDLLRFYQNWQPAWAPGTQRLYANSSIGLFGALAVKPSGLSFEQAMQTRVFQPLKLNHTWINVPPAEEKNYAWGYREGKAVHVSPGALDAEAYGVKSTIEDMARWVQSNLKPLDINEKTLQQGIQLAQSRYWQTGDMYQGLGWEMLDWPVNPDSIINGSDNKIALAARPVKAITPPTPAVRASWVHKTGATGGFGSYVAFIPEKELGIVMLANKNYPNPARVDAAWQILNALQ
#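 AmpC (5.3 nM in the dispensed reagent) in 20 mM phosphate pH 7.0 with 0.01% (detergent screen) or 0.0001% Triton X-100 was preincubated with compounds for 15 min at room temperature. Nitrocefin was then added from an 800 uM solution, and hydrolysis was followed at 480 nm.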
# AmpC no deterg: blocks E. coli AmpC beta-lactamase in detergent-free assay. P00811. AmpC nitrocefin hydrolysis, absorbance 480 nm, 0.0001% Triton. Potency, µM (top dose mostly 57.1 µM), for inactives: at the top dose activity change, negative = inhibition, most hits filed as inhibitors. 330,000 compounds, 0.52% hits;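 further: plate controls were no compound for no effect and no enzyme for full effect; nearly all actives have a fitted effect of over 20% in size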
#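 AmpC (5.3 nM in the dispensed reagent) in 20 mM phosphate pH 7.0 with 0.01% (detergent screen) or 0.0001% Triton X-100 was preincubated with compounds for 15 min at room temperature. Nitrocefin was then added from an 800 uM solution, and hydrolysis was followed at 480 nm.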
# Sm TGR inh: S. mansoni TGR enzyme inhibition. purified TGR, DTNB reduction, TNB absorbance 405 nm. Potency, µM (titrated, usually from 114 µM), for inactives: at the top dose activity change, negative = inhibition, most hits filed as inhibitors. 360,000 compounds, 3% hits. Q962Y6. AID 485364; further: nearly all actives have a fitted effect of over 60% in size
#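 TGR 20 nM + NADPH 100 uM (dispensed conc.), cpd preinc 15 min RT; start with NADPH (500 uM addition) then DTNB (15 mM addition). Kinetic TNB absorbance, 405 nm filter. Four-parameter Hill fit across titration.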
# Starred values were filed as active, the others as inactive; ? = inconclusive; · = no result shown. This is a sample that favours compounds with a hit; in the whole collection about 3.3% have one here. The call rests on the fitted dose curve; in most records, active means well fitted curve in the direction sought with a large enough effect; inconclusive means small, poorly fitted or top-dose-only effect, or another doubt; inactive means no such curve, though single readings can be large; an effect the other way counts as inactive or inconclusive. Unless noted, on the % scale 0 is the no-effect control and ±100 the full control effect; potency means the concentration at half of the fitted maximal effect.
SMILES,AmpC inh detg,AmpC no deterg,Sm TGR inh
Cc1cc(Br)ccc1NC(=O)CNC(=O)CN(C)C1CCS(=O)(=O)C1 (stereo unspecified),-14.7%,-3.9%,-8.7%
CC(=O)Nc1cccc(NC(=O)CCn2c(=O)sc3ccccc32)c1,-2.0%,-24.1%,-4.4%
CC1CN(c2sc(S(C)(=O)=O)nc2S(=O)(=O)c2ccc(Cl)cc2)CC(C)O1 (stereo unspecified),-7.5%,9.7%,14.1µM*
CCc1ccc(-n2c(=O)c3cccnc3n2CC(=O)Nc2ccccc2C(F)(F)F)cc1,3.6%,·,-2.4%
Cc1ccc2nsnc2c1NC(=O)CCl,-4.3%,-17.2%,44.7µM*
CCOC(=O)C1=C(c2ccccc2)OC(N)=C(C#N)C1c1cccnc1 (stereo unspecified),-3.8%,-18.8%,-32.3%
Cc1ccc(C)c(NS(=O)(=O)c2cc(C(=O)NCCSC3CCCCC3)ccc2C)c1,-5.4%,-33.1%,-20.8%
C=CCn1c(-c2ccc(OC)cc2)nc2nc3ccccc3nc21,-12.2%,-23.8%,-24.1%
CCOC(=O)/C(C#N)=C\c1ccc(CC)s1,-8.9%,-5.1%,-10.4%
Cc1ccccc1N(CC(=O)N/N=C/c1cc(Br)c(C)o1)S(C)(=O)=O,-0.5%,-34.5%,79.4µM*
O=C(/C=C\NCC(=O)c1ccccc1)c1ccc2ccccc2c1,0.7%,-44.1%,?
CC(C)NS(=O)(=O)c1ccc2c(c1)oc(=O)n2C,-4.3%,-12.3%,89.1µM*
COC(=O)c1c(C(=O)OC)c(-c2ccc(C)cc2)n2c1CCC2,0.3%,30.3%,8.2%
COc1ccc(C(=O)NC(=S)Nc2ccc(N3CCCC3)cc2)cc1,?,-20.2%,-2.6%
CCOC(=O)C1=C(C)OC(N)=C(C#N)C1c1ccoc1 (stereo unspecified),-13.6%,-3.9%,31.6µM*
COc1cccc(/C=N/NC(=O)c2ccc(=O)n(C)c2)c1OC,7.1%,-8.9%,4.5%
CCCN(C(=O)c1c(C)oc2ncnc(N3CCOCC3)c12)c1ccc(Cl)c(Cl)c1,4.3%,·,-4.0%
CC(C)Cn1c(SCC(=O)N(C)c2c(N)n(Cc3ccccc3)c(=O)[nH]c2=O)nc2ccccc21,?,-7.5%,-0.1%
COc1cccc(-c2nnc(SCC(=O)Nc3ccc4c(c3)OCCO4)n2Cc2ccco2)c1,-4.6%,-1.7%,-24.8%
CCCNC(=O)N1CCN(S(=O)(=O)c2ccc3c(ccn3C)c2)CC1,0.1%,·,1.2%
CCN1CCN(CCC(=O)Nc2ccccc2C)CC1,?,-20.1%,-1.9%
COc1ccc(-n2nc3c(=O)[nH][nH]c3cc2=O)cc1,3.4%,-15.8%,-13.0%
COc1ccc(NCc2cccn2-c2nnc(N3CCOCC3)s2)cc1OC,1.2%,·,31.6µM*
COc1cccc(N2CC(NC(=O)C3CC3)CC2=O)c1 (stereo unspecified),-1.2%,·,9.1%
COC(=O)CCCC(=O)NCC1(N(C)Cc2ccccc2)Cc2ccccc2C1,?,4.5%,-2.2%
SMILES,AmpC inh detg,AmpC no deterg,Sm TGR inh
Cc1ccc(CNc2nc(-c3ccco3)nn2C(=O)c2ccccc2[N+](=O)[O-])cc1,-6.0%,·,-8.0%
NC(=O)N/N=C/c1c(Sc2nnnn2-c2ccccc2)nc2ccccn2c1=O,1.4%,-12.2%,3.98µM*
Cc1cccc(CS(=O)(=O)c2ncc(Cl)c(C(=O)Nc3c(C)cccc3C)n2)c1,0.7%,-9.4%,7.08µM*
CC(C)(C)c1ccc(C(=O)N2CCC(C(=O)c3ccccc3)CC2)cc1,-0.2%,29.3%,-15.2%
CCC(=O)NCCC(c1ccco1)c1ccccc1OC (stereo unspecified),?,142.1%,25.1µM*
CCOC(=O)C1Oc2ccccc2C(c2ccc(C)cc2)=C1C(=O)OC (stereo unspecified),·,18.7%,·
Fc1ccc(-c2nc3nc4ccccc4nc3n2Cc2ccco2)cc1,-3.7%,16.0%,20µM*
CCOc1ccccc1NC(=O)N1CCC(N2CCN(Cc3ccccc3)C(=O)C2=O)CC1,6.6%,·,2.5%
Cc1cc(C)c(NC(=O)CNC(=O)c2ccc(-n3cncn3)c([N+](=O)[O-])c2)c(C)c1,-1.3%,-6.1%,-2.0%
CCCc1nnc(NC(=O)c2nc(S(=O)(=O)Cc3cccc(C)c3)ncc2Cl)s1,-2.2%,-17.6%,35.5µM*
COc1ccccc1CNC(=O)c1ccc(-c2nc(CS(=O)c3ccc(C)cc3)c(C)o2)cc1 (stereo unspecified),-1.6%,·,12.6µM*
CCOc1ccc(OCc2ccc(C(=O)NN)o2)cc1,-4.1%,-30.7%,17.7%
CCOc1cc(C2C(C#N)=C(N)Oc3c2c(=O)oc2ccccc32)ccc1OC(=O)c1cccs1 (stereo unspecified),?,15.8µM*,-15.4%
O=C(Nc1sc2c(c1C(=O)NCc1ccccc1)CCCC2)c1cc(=O)c2cc(Cl)ccc2o1,-3.1%,·,-0.2%
O=Cc1cccc(Oc2ccc([N+](=O)[O-])cc2[N+](=O)[O-])c1,?,-13.9%,44.7µM*
C=CCn1c(SCC(=O)NCc2ccco2)nc2ccccc2c1=O,-3.8%,-14.5%,-18.3%
CCSc1nnc(NC(=O)CSc2sc3c(O)cc(=O)[nH]c3c2C#N)s1,3.0%,?,-25.8%
O=C(O)c1cc(-c2ccco2)nc2ccccc12,-9.5%,-17.1%,?
CC(C)OC(=O)Cn1c(-c2ccccc2)c(-c2ccccc2)nnc1=O,-7.5%,5.9%,0.4%
Oc1ccccc1-c1cc(C(F)(F)C(F)F)nc(-c2ccccc2)n1,-0.2%,-11.4%,89.1µM*
Cc1ccc(-c2nc(S(=O)(=O)c3ccc(Cl)cc3)c(N3CCCCC3)o2)cc1,7.5%,·,3.2%
N#CCC(=O)c1ccccc1Oc1ccc(Cl)cc1,?,3.98µM*,9.9%
O=C(CCNS(=O)(=O)c1ccc(Cl)cc1)N1CCCC1,2.6%,-6.7%,1.2%
CCc1nn2c(=O)cc(COC(=O)c3ccccc3NC(=O)COc3ccccc3C)nc2s1,9.8%,·,0.9%
Cc1cccc(N=Nc2cnc(N)s2)c1,9.3%,-35.2%,4.9%
SMILES,AmpC inh detg,AmpC no deterg,Sm TGR inh
N#Cc1ccc(C23CC4(C2)[C@H](CN(CC2CCCCC2)[C@@H]4c2ccccc2)C3c2ccc(C(F)(F)F)cc2)cc1 (stereo partly specified),0.6%,9.2%,-25.8%
Cc1ccc(C)c(NC(=O)CSc2sc3c(O)cc(=O)[nH]c3c2C#N)c1,-0.4%,-38.6%,-1.3%
O=S(=O)(Cc1ccccc1Cl)Nc1ccccn1,1.5%,-5.2%,25.1µM*
COc1ccc(NS(=O)(=O)c2ccc(NC(=S)NC(=O)c3ccc(Br)cc3)cc2)nn1,-9.5%,-40.1%,39.8µM*
Cc1ccc(S(=O)(=O)NC(C(=O)Oc2ccc3ccc(=O)oc3c2)c2ccccc2)cc1 (stereo unspecified),-2.7%,-45.3%,?
COc1ccc(N=N/C(=C\O)C(=O)c2cccs2)cc1,?,-34.4%,12.0%
Cc1ccc2cc(C=C(C#N)C#N)c(N3CCCCC3)nc2c1,0.2%,-23.4%,3.16µM*
O=C(CN(Cc1cccs1)C(=O)CNS(=O)(=O)c1ccccc1)NC1CCCC1,3.2%,0.5%,·
